# The list is not random: actives were taken first. Their share in the collection is about 6.6%.
# FBA Mtb inh: inhibits M. tuberculosis FBA enzyme; 2.3% of 360,000 active; AID 588726; inhibition, % at 1 µM; purified M. tuberculosis FBA, fluorescence read-out; P9WQA3; in the data active = inhibition above about 27%;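 note: 0% = vehicle and 100% = reference inhibitor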
# BoNT-A LC inh2: BoNT A light chain protease inhibition; AID 588499; 0.17% of 360,000 active; multiplex microsphere protease substrate cleavage, flow cytometry; inhibition, % at 10 µM; note: plate controls were buffer without enzyme for full effect and enzyme alone for no effect
# Bead autofluor: compound fluorescence in toxin protease inhibitor counterscreen. compound autofluorescence counterscreen, microsphere flow cytometry; hits give high values. fluorescence intensity (test concentration not listed). 3.1% of 360,000 active; in the data active = fluorescence intensity above about 16000; inconclusive = no clear call, values can overlap the other calls
# BoNT F protease: inhibitors of Botulinum neurotoxin F light chain protease; 0.22% of 360,000 active; inhibition, % at 10 µM; AID 588497; Multiplex microsphere protease cleavage assay, flow cytometry; in the data active = inhibition above about 35%, passing the limit was not always enough; inconclusive = no clear call, values can overlap the other calls; note: plate controls were buffer without enzyme for full effect and enzyme alone for no effect
# GDH-TPI inh: GDH-TPI coupled enzyme inhibition counter-screen | 1.2% of 360,000 active | inhibition, % at 4.8 µM | GDH-TPI coupled enzyme counterscreen, NADH absorbance; in the data active = inhibition above about 30%;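 note: 0% = DMSO wells and 100% = wells lacking the enzyme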
# Anthrax LF prot: anthrax lethal factor protease inhibition; P15917; multiplex microsphere protease cleavage assay, LF; inhibition, % at 10 µM; 0.12% of 360,000 active; AID 588501; note: plate controls were buffer without enzyme for full effect and enzyme alone for no effect
# Target sequence (P15917 whole entry, looked up): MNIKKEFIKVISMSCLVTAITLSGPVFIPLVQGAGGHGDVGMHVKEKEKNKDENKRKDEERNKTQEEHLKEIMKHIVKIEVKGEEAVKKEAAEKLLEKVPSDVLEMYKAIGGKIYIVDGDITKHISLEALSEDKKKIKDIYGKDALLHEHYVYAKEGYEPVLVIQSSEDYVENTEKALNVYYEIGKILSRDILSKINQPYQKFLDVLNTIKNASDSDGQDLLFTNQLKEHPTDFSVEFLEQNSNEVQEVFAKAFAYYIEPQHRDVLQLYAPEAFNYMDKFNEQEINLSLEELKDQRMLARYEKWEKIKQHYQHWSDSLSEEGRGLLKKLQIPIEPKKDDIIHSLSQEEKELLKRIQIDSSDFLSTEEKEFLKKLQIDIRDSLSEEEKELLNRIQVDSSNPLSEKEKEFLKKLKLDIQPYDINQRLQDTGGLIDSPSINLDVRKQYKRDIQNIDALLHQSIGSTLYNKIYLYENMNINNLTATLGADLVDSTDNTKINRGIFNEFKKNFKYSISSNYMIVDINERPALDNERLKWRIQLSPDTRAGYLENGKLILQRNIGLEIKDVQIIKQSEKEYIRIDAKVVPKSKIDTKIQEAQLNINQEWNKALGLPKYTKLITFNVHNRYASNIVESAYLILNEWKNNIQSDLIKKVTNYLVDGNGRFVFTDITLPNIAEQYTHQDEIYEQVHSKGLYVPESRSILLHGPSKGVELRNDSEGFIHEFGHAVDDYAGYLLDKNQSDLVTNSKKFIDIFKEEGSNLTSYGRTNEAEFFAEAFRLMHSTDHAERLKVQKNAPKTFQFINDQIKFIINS
# * hit, by the source's call; ? = inconclusive; nt = no result shown; + = active, no number. Cut-off read from the data, not from the text of the source, unless noted: active = inhibition above about 30%; inconclusive = no clear call, values can overlap the other calls; inactive = below that.
SMILES,FBA Mtb inh,BoNT-A LC inh2,Bead autofluor,BoNT F protease,GDH-TPI inh,Anthrax LF prot
COC(=O)c1nn(-c2ccccc2)c(=O)cc1Oc1ccccc1,-0.2,0.3,22483*,1.2,-1.9,-1.8
Cc1oc2c(CN(C)C)c(O)ccc2c(=O)c1-c1cscn1,65.9*,0.0,9378,-2.3,26.2,-2.6
CCn1c2ccccc2c2cc(NC(=O)CSc3nnc(-c4ccccc4OC)n3N)ccc21,0.8,?,17821*,-9.4,14.2,0.3
Cc1cncc(NCc2cccc(Cl)c2)n1,118.0*,-1.0,4011,-11.1,4.0,-6.9
CC(C)OC(=O)CSc1nnc(-c2ccc(Cl)cc2Cl)n1N,7.6,0.9,22841*,1.8,-14.8,-1.1
C(=NOCCc1ccccc1)c1ccccn1,-1.2,0.4,3689,7.2,5.3,5.1
COc1cccc(NC(=O)C2CCN(S(=O)(=O)c3ccc4c(c3)OCCO4)CC2)c1,1.6,-0.4,22969*,-2.6,-5.7,-8.3
CCN(CC)C(=S)SCC(=O)c1ccc(Br)cc1,-5.1,-0.6,2163,1.7,-3.1,-0.6
CCOC(=O)CSc1nnc2n(C3CCCCC3)c(=O)c3c4c(sc3n12)CCCC4,2.3,-0.4,23468*,-2.1,5.6,-2.0
CCOC(=O)c1sc(NC(=O)c2ccc(CC)s2)nc1C,3.1,1.9,19861*,1.5,2.5,-1.8
COC(=O)[C@@]1(Sc2ccc(C)cc2)CC(=O)N(C(=O)c2ccccc2)[C@@H]1c1ccccc1,nt,-0.3,5925,-2.3,nt,-14.7
CCn1c(SCC(=O)N2CCN(c3ccc(F)cc3)CC2)nnc1-c1ccncc1,4.8,-1.6,20103*,-3.6,0.5,1.1
CN(CCO)C(=O)c1c(NC(=O)c2ccccc2)sc2c1CCCC2,-0.8,-1.0,3404,12.1,15.5,-10.1
CCOCc1nnc(NC(=O)COC)s1,1.4,-1.8,23993*,-4.1,-0.6,-0.7
COc1ccc(CNC(=O)c2cnc3scc(C)n3c2=O)cc1,11.6,-0.3,5440,-7.0,29.1,-6.0
CC(C)C(=O)Nc1ccc2nn(-c3ccccc3)nc2c1,+,0.6,3231,0.5,23.5,1.3
COc1ccc(Cn2c(=S)[nH]c3cc(OC)c(OC)cc3c2=O)cc1,3.1,-0.2,3250,2.7,6.9,-1.9
COc1ccc(CCC(=O)OCC(=O)Nc2sccc2C(N)=O)cc1,1.8,-0.1,3111,3.0,14.3,-0.6
O=C(O)CC1(CC(=O)Nc2ccccc2Br)CCCC1,0.9,0.0,4023,-6.3,16.8,7.1
COc1ccc(-c2cc(C(=O)NCCN3CCOCC3)c3ccccc3n2)c(OC)c1,-0.1,0.5,8248,-14.0,17.5,-0.7
CCN(c1cccc(C)c1)S(=O)(=O)c1cc2c3c(c1)CCC(=O)N3CCC2,4.1,?,?,?,1.4,?
Cc1ccc(S(=O)(=O)N/N=C\c2ccc3c(c2)OCO3)cc1,0.9,-0.7,10822,-15.0,16.7,-2.2
O=C(CCNS(=O)(=O)c1ccc(Cl)cc1)NCc1cccnc1,-3.0,-0.6,23127*,-0.7,5.0,-3.2
CN1CCCC(C)(C(=O)Nc2ccc(-n3cccc3)cc2)C1 (stereo not drawn),0.1,0.2,4206,5.5,11.9,2.6
CCCN1Cc2cccc(C(=O)Nc3cc(OC)cc(OC)c3)c2C1=O,2.1,1.0,22619*,1.7,1.9,-7.8
SMILES,FBA Mtb inh,BoNT-A LC inh2,Bead autofluor,BoNT F protease,GDH-TPI inh,Anthrax LF prot
COc1ccc(/C=N/Nc2nc(=O)[nH]nc2C)cc1[N+](=O)[O-],0.6,-0.4,2587,-1.6,37.9*,-0.8
Cn1nnnc1SCC(=O)Nc1cc(C(=O)O)cc(C(=O)O)c1,0.9,?,17115*,-5.2,4.3,1.6
CC(=O)Cc1nsc(NC(=O)c2ccc(-c3ccc(Cl)cc3Cl)o2)n1,2.1,0.1,20376*,-0.8,-0.6,-5.7
Cc1ccc(C(O)c2ccncc2)cc1 (stereo not drawn),0.8,8.2,17116*,9.3,-8.7,-13.0
CC(=O)Nc1ccc(NC(=O)CCSCCc2ccccn2)cc1,-1.7,-0.4,4287,-15.3,9.3,-8.6
COc1cc2[nH]c(=S)n(NC(=O)c3ccccc3)c(=O)c2cc1OC,2.2,-1.1,16796*,-0.5,14.3,-0.1
CC1(C)CC(=NNC(=O)c2n[nH]c3c2CCC3)CC(C)(C)N1,-5.2,2.8,2077,37.1*,5.5,-1.5
O=[N+]([O-])c1ccc2[nH]c(O)c(N=NC3CCS(=O)(=O)C3)c2c1 (stereo not drawn),-2.6,-0.1,4431,8.1,59.3*,-5.5
Cc1ccc(OCCCC(=O)NNC(=O)c2ccccn2)cc1,2.7,-0.4,3805,-4.0,10.5,2.0
CN1CCc2c(sc3c2C(=O)NC(c2ccco2)N3)C1 (stereo not drawn),19.1,5.8,18769*,-7.2,5.7,-2.4
Cc1ccc(C)c(N(CC(=O)NCCc2ccccc2)C(=O)CCC(=O)Nc2ccccn2)c1,-2.5,-1.5,3420,9.3,11.1,-1.5
Cc1ccc(C(=O)N2CCN(C(=O)c3ccco3)CC2)cc1NC(=O)c1ccco1,-0.1,-1.3,2502,-7.1,-2.8,-1.4
Cc1nc(N/N=C/c2cccc([N+](=O)[O-])c2)cc(N2CCCCC2)n1,1.2,-0.2,3780,-0.3,-6.2,-7.9
Cc1ccc(N2CC(C(=O)NCCCn3ccnc3)CC2=O)cc1 (stereo not drawn),-0.3,-2.0,16950*,-2.8,12.2,0.4
CCN(CC)CCCn1c(=S)[nH]c2cc(OC)c(OC)cc2c1=O,0.0,?,22782*,-7.8,3.0,-1.1
COC(=O)C1=CN(CC2CCCO2)C=C(C(=O)OC)C1c1cccc(O)c1 (stereo not drawn),195.5*,-0.4,3793,1.5,3.1,0.4
C[C@H](CO)N1C[C@H](C)[C@@H](CN(C)Cc2ccc(F)cc2)Oc2ncc(Br)cc2C1=O,-1.5,-0.5,3982,-8.0,9.3,0.6
Cn1ccc(C(=O)NC(=S)N2CCSCC2)n1,0.1,0.0,6629,-4.7,0.4,-16.1
C=CCn1c(SCC(=O)NC(=O)c2cccc([N+](=O)[O-])c2)nnc1-c1ccccc1,3.0,1.2,1924,0.9,4.4,0.8
Cc1cc(-n2c(C)cc(C(=O)COc3ccc(Cl)cc3C(N)=O)c2C)no1,1.4,2.6,5880,24.0,7.3,-3.4
CCCSc1nc(O)c(CC)c(=O)n1C(C)CC (stereo not drawn),-4.8,?,19471*,11.0,-2.1,-9.2
Cc1cc(O)c(C(C)C)cc1N=Cc1ccc(N(C)C)cc1,-0.7,0.4,3616,-2.6,46.5*,-1.4
Cc1ccc(N=C(N)N=C(N)N)c(C)c1,-3.4,1.8,4018,?,10.2,9.0
C/C(=N\Nc1ccc2nncn2n1)c1cccs1,1.6,0.2,5358,0.7,34.6*,-4.6
O=C1NC(=S)N/C1=C\c1ccccc1OCc1ccc(C(=O)O)cc1,-0.3,-2.7,6281,-16.5,41.8*,-2.9
Cc1ccc(NC(=O)Cn2cnc3sc(C(=O)NCc4ccco4)c(C)c3c2=O)cc1Cl,-0.8,3.6,21778*,3.7,0.0,-5.6
